# From PubChem
# Hits are enriched below; roughly 9% of the tested compounds scored in any of these assays.
# IMPase inh – cell-permeable inhibitors of inositol monophosphatase (IMPase); P97697; CHO-M1 cells, IP1 accumulation, HTRF TR-FRET ratio; inhibition (IP1 accumulation), % at 46.1 µM; 120,000 tested, under 10 active; AID 901; active = well fitted curve in the direction sought with a large enough effect in the signal ratio, not every such curve was filed as active; inconclusive = small, poorly fitted or top-dose-only effect, or a change in a side signal; inactive = no such curve, though single readings can be large or run the other way; the % refers to the signal ratio;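 note: cells stimulated with carbachol in lithium chloride buffer; plate controls were DMSO basal wells for no effect and reference inhibitor wells for full effect; higher means more IMPase inhibition seen as more IP1 and lower FRET ratio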
#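 The IP-One HTRF competitive assay in carbachol-stimulated CHO-M1 cells quantifies cellular IP1. Compounds spanned up to 46 uM final, and activity is expressed as AC50 from concentration-response fits of the ratio and donor data.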
# HPGD block – HPGD (human) dehydrogenase inhibition; P15428; purified HPGD, NADH fluorescence kinetic, PGE2 substrate; Potency, µM, for inactives: at the top dose activity change, negative = inhibition, actives largely listed as inhibitors; hit rate 4.3% among 150,000; AID 894; note: potency is the fitted concentration of half-maximal effect
#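 20 nM HPGD preincubated 15 min at room temperature with compound in 50 mM Tris-HCl pH 8, 0.01% Tween 20. Started with 1 mM NAD+ and 30 uM prostaglandin E2; NADH fluorescence (360/450 nm) read 5 times over 30-s intervals, last minus first.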
# ALDH1A1 block – blocks purified human ALDH1A1 activity; P00352; Purified ALDH1A1, NADH fluorescence, propionaldehyde substrate; Potency, µM (series often up to 75.3 µM), for inactives: at the top dose activity, negative = inhibition, actives largely listed as inhibitors; hit rate 7.3% among 220,000; AID 1030;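 note: potency is the fitted concentration of half-maximal effect; plate controls were no enzyme wells and a reference inhibitor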
# Target sequence (P00352 whole entry, looked up): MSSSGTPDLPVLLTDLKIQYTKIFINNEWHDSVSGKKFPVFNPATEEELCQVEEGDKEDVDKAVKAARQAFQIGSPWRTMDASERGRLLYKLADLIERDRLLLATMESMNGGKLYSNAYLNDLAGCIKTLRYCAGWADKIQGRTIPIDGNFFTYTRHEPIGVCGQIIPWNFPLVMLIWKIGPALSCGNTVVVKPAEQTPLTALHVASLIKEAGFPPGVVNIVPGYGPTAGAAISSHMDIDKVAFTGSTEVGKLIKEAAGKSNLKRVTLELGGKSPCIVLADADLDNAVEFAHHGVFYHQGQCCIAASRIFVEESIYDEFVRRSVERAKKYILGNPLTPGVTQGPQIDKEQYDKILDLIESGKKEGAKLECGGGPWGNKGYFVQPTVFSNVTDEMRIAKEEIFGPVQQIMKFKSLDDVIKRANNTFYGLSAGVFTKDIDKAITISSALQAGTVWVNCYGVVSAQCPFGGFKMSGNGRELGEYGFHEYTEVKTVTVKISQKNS
# * marks the source's active call; other numbers are inactive results; ? = inconclusive; . = no result shown; [ ] = remark or other dose. Unless noted, calls come from the whole dose curve; as a rule, active = well fitted inhibition curve with a large enough effect (not every such curve was filed as active); inconclusive = small, poorly fitted or top-dose-only effect, or another doubt; inactive = no such curve, though single readings can be large or run the other way. Unless noted, % is set by controls: 0 for no effect and ±100 for the full control effect.
SMILES,IMPase inh,HPGD block,ALDH1A1 block
O=C(NCc1ccco1)Nc1ccccc1Cl,-4,?,4%
COc1ccc(NC(=O)C2CC(=O)n3cnnc3S2)cc1 (stereo not given),-2,18µM*,0.71µM*
CCn1cc(/C=N/O)c(C)n1,3,0%,4%
COc1ccc(CN2CCNC(=O)C2CC(=O)N(C)Cc2ccon2)c(OC)c1 (stereo not given),.,.,-11%
Cc1ccc(CCNC(=O)c2cccc(Nc3nc4ccccc4nc3-n3nc(C)cc3C)c2)cc1,-2,.,.
O=C(CCc1ccc(S(=O)(=O)N2CCOCC2)cc1)N/N=C/c1ccc(O)c(O)c1O,.,?,13µM*
COc1ccc(NC(=O)N2CCCC3(CCN(C(=O)c4cc(C(F)(F)F)cc(C(F)(F)F)c4)CC3)C2)cc1,.,-7%,2%
CCOc1ccc(NC(=O)CC(c2ccccc2)c2ccc(F)cc2)cc1 (stereo not given),.,-16%,-5%
O=C(NCCN1CCOCC1)c1ccc(Cl)cc1[N+](=O)[O-],-2,-9%,8%
C/C(CCc1oc2c(Br)cc(Br)cc2c1-c1ccc(C)o1)=N\O,7,-23%,-13%
C[C@H](C(=O)O)c1cccc(Oc2ccccc2)c1,-4[20.6 µM],-9%,4%[20.9 µM]
CCOc1cc(C=O)ccc1OCC(N)=O,.,.,11µM*
COc1ccc(C(=O)c2ccc(OC)c(OC)c2)cc1,-2,-9%,?
CCN(CC(=O)Nc1ccc(Br)c(C)c1)CC(=O)NC(C)C,.,.,-9%
O=C(NNc1ccc([N+](=O)[O-])cc1[N+](=O)[O-])C1C2CCCCC21 (stereo not given),.,-8%,-4%
Cc1ccc(S(=O)(=O)Oc2ccccc2/C=N/N=C(N)N)cc1,.,.,-10%
Cc1nc(SCC(=O)c2ccccc2)n[nH]1,4,?,22µM*
CC(C)CCNC(=S)Nc1ccccn1,.,-7%,6.3µM*
COc1cc(/C=C2/SC(=O)N(Cc3ccccc3)C2=O)ccc1OCc1ccncc1,22,?,176%
COc1ccc(-n2nnc3c(=O)n(CC(=O)NCC4CCCO4)cnc32)cc1 (stereo not given),1,?,?
O=C(CN1C(=O)C2CC=CCC2C1=O)N1CCN(c2ccc([N+](=O)[O-])cc2)CC1 (stereo not given),.,.,25µM*
CCCSC1=C(C#N)C(c2ccc(Cl)cc2Cl)CC(=O)N1 (stereo not given),-4,32µM*,20µM*
C/C(=N\O)c1ccc2[nH]ccc2c1,1,-1%,5%
CCOC(=O)CCCNC(=O)N1CCc2nc(-c3ccc(OC)cc3C)c3c(c2C1)CO[C@@H](c1ccccc1)C3,.,-4%,?
O=C(NCc1ccccc1C(F)(F)F)C12CN(Cc3ccccc3)CC1C(c1ccc([N+](=O)[O-])cc1)=NO2 (stereo not given),2,-17%,25µM*
SMILES,IMPase inh,HPGD block,ALDH1A1 block
CCC(=O)NC(c1cccs1)c1cc(Cl)c2cccnc2c1O (stereo not given),.,.,6%
Cc1c(C(=O)N2CCN(C)CC2)oc2c1C(=O)CC(C)(C)C2,-4,-11%,22µM*
CCOc1ccc(C2c3[nH]c4ccccc4c3CCN2C(=O)Cn2cncn2)cc1 (stereo not given),.,.,10%
COc1ccccc1NC(=O)COc1ccc(/C=N/NS(=O)(=O)c2ccc(C)cc2)cc1,?,16µM*,?
CC1(C)Cc2c(c(N3CCCCC3)[nH]c(=S)c2C#N)CS1,5,-10%,-3%
COc1cc(C=O)ccc1OS(=O)(=O)c1ccccc1[N+](=O)[O-],.,18µM*,8.9µM*
COC(=O)c1c(NC(=O)/C(C#N)=C/c2ccc(OC)cc2)sc2c1C(C(=O)OC)CC2 (stereo not given),-12,.,.
Cc1ccc(-c2nn(C)c(=O)c3ccccc23)cc1CO,14,32µM*,11%
CCOC(=O)c1[nH]c2ccc(OC)cc2c1NC(=S)N1CCN(c2cccc(Cl)c2)CC1,11,-17%,?
COCC(=O)N1CCC[C@@]2(CCN(C(c3ccccc3)c3ccccc3)C2)C1,.,-3%,5%
Cc1ccc(NC(=O)C(NC2CCCc3ccccc32)c2ccccc2)c([N+](=O)[O-])c1 (stereo not given),.,-3%,?
O=S(=O)(Nc1ccc(Cc2ccncc2)cc1)c1cccs1,12,28µM*,10%
COc1ccc(/C=N/N=C2\SC(CC(=O)O)C(=O)N2c2ccccc2)cc1 (stereo not given),.,-14%,20µM*
CNc1ncnc2ccc(-c3ccc4c(c3)OCO4)cc12,.,.,-11%
O=C(Nc1nccs1)c1csc2c1CCCC2,.,25µM*,?
Cc1ccn2c(C(=O)N/N=C\c3cccs3)c(C)nc2c1,6,-19%,?
Cc1ccc(/C=C/C(=O)N2CCC(Cc3ccccc3)CC2)cc1,.,-7%,-14%
CCOc1ccccc1OCC(=O)NCc1ccco1,-6,-20%,?
COc1ccc(NC(=O)CCS(=O)(=O)c2ccccc2)c(OC)c1,1,0%,0%
O=C(c1cnccn1)N1CCC[C@@]2(CCN(Cc3nccs3)C2)C1,.,-10%,-1%
CC(=O)N1CCC2(CC1)CCN(C(=O)Nc1cccc(C#N)c1)CC2,.,-1%,-3%
CCCNC(=O)/C=C/c1ccc(C(C)C)cc1,.,-20%,?
CC(C)C[C@@H](CC(=O)N[C@@H](CCC(=O)O)CC(=O)O)NC(=O)[C@@H]1CCCC[C@H]1NC(=O)C[C@H](CCCN)NC(=O)C[C@H](CO)NC(=O)[C@@H]1CCCC[C@H]1N,.,-2%,-3%
CCSc1sccc1C1C(C#N)=C(N)N(c2cccnc2)C2=C1C(=O)CC(C)(C)C2 (stereo not given),-17,-10%,-6%
NNC(=O)c1ccncc1,-5[20.6 µM],-12%,-3%
SMILES,IMPase inh,HPGD block,ALDH1A1 block
CC1(C)OC(=O)N(CCc2ccccc2)C1(C)O (stereo not given),-3,-12%,2%
CSc1cccc(NC(=S)N(CCC(C)C)C2CCN(C(C)C)CC2)c1,.,.,-3%
N[C@H]1CONC1=O,.,-8%,4%
Cc1ccc(CSCC(=O)NN=C2CCN(C)CC2)cc1,.,-1%,?
CC(C)(C)NC(=O)c1sccc1C(=O)O,-4,?,?
CC(C)C(=O)NC(=S)Nc1sc2c(c1C(N)=O)CCCC2,.,14µM*,7.1µM*
O[C@H]1[C@H]2c3cc4c(cc3CN3CCC(=C[C@@H]1O)[C@H]23)OCO4,.,.,-2%
O=C(CSC1=NS(=O)(=O)c2ccccc21)Nc1ccccc1,0,16µM*,0.56µM*
CCOC(=O)N=Nc1c(O)n(Cc2ccccc2)c2ccccc12,.,.,8.9µM*
O=C(C1CCCN(S(=O)(=O)c2ccc(F)cc2)C1)N(Cc1cccs1)C1CC1 (stereo not given),6,-3%,18µM*
COC(=O)c1ccc(NC(=S)Nc2ccccc2)cc1,0,-6%,-3%
CCCNC(=O)c1cccc(Br)c1,.,.,-10%
Cc1cccc(C(=O)n2c(=S)nc3ccccn32)c1,-8,22µM*,10µM*
Cc1ccc(C(=O)Nc2cc(Cl)ccc2OC(=O)c2ccc(C)cc2)cc1,4,-20%,-2%
COC(=O)CN1C(=O)C(O)(CC(=O)c2ccccc2)c2ccccc21 (stereo not given),0,-5%,4.5µM*
O=C(Nc1nncs1)c1cccnc1Cl,.,-7%,-1%
